Records with an inconclusive call do not appear. Calls of active or inactive are those of the source. Calls come from the whole dose curve; as a rule, active = well fitted inhibition curve with a large enough effect; inconclusive = small, poorly fitted or top-dose-only effect; inactive = flat fitted curve, though single readings scatter.
The compounds below were run against Luciferin 4-monooxygenase (Photinus pyralis) (UniProt P08659) (assay: qHTS Assay for Inhibitors of Firefly Luciferase from the GSK Published Protein Kinase Inhibitor Set). Details: purified firefly luciferase, luminescence inhibition; series mostly up to 57.5 µM.
Sequence of Luciferin 4-monooxygenase (Photinus pyralis) (P08659 whole entry, looked up): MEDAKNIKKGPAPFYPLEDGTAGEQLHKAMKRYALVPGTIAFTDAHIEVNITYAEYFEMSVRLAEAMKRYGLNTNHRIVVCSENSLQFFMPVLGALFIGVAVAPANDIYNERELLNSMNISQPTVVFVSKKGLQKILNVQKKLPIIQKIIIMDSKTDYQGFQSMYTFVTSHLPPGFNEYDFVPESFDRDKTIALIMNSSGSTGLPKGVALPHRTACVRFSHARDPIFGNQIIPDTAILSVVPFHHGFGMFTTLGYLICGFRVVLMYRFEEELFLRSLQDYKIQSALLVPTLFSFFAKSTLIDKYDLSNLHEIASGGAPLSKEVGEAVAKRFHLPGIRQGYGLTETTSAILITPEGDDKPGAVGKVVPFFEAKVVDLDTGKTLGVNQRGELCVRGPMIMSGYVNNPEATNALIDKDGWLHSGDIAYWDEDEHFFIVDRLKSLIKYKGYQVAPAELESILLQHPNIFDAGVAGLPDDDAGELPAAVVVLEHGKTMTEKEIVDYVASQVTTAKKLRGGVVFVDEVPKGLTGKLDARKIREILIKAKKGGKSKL
Text: FLuc (firefly luciferase) is the prototypical bioluminescent reporter gene from Photinus pyralis.[1] The enzyme catalyzes the oxidation luciferin via luciferin-AMP to produce light. FLuc is used in cell-based reporter gene-based assays for screening small molecule chemical libraries. However, small molecule luciferase inhibitors present in most large chemical libraries are often enriched in the output of high throughput screens using this reporter sometimes complicating interpretation and candidate selection.
RLuc is a bioluminescent reporter gene luciferase from Renilla reniformis, also known as the sea pansy. RLuc uses the luciferin substrate coelenterazine. RLuc is often used in combination with the nonhomologous luciferase FLuc (firefly luciferease) as a trasfection or pathway normalization control. Recently, non-homologous reporters have been described for high throughput screening 'coincidence' reporter gene strategies.
1. Fan F, Wood KV (2007) Bioluminescent assays for high-throughput screening. Assay Drug Dev Technol 5: 127-136.
2. Thorne N, Inglese J, Auld DS (2010) Illuminating insights into firefly luciferase and other bioluminescent reporters used in chemical biology. Chem Biol 17: 646-657.
3. […] Chem Biol 19: 1060-1072.
4. Michelini E, Cevenini L, Mezzanotte L, Coppa A, Roda A (2010) Cell-based assays: fuelling drug discovery. Anal Bioanal Chem 398: 227-238.
5. Cheng KC, Inglese J (2012) A coincidence reporter-gene system for high-throughput screening. Nat Methods 9: 937.
Biochemical firefly luciferase enzyme assay
NCGC Assay Protocol Summary:
Reagents: 50mM Tris acetate, pH 7.5; 10mM Mg acetate; 10uM D-luciferin (Sigma #L9504); 10uM ATP; 0.01% Tween-20; 0.05% BSA; 10nM P. pyralis luciferase (Sigma #L9506)
Control compounds used were two known firefly luciferase inhibitors (compounds (2) and (5) in Auld et al., 2010), and DMSO.
Three microliters containing firefly luciferase substrates in buffer (final concentrations: 50mM Tris acetate, pH 7.5, 10mM Mg acetate, 0.01% Tween-20, 0.05% BSA, 10uM D-luciferin, and 10uM ATP) are dispensed into each well of a Greiner white, solid-bottom 1536-well format plate using a flying reagent dispenser (FRD). These assay plates were then treated with 23nL of compound or DMSO using a Kalypsys pin tool, which allows for delivery of a 7-point interplate titration of each compound to the assay plates (quantitative HTS), with final compound concentrations ranging from approximately 60uM to 300pM. One microliter of firefly luciferase in 50mM Tris-acetate buffer was then delivered by FRD to each well for a final enzyme concentration of 10nM. Luciferase activity was then measured using an Envision plate reader (PerkinElmer), with an average incubation time of 5 min.
Potency is the fitted concentration of half-maximal effect.

Potency, inactive:
NCc1ccc(-c2nc(-c3ccc(Cl)c(O)c3)c(-c3ccncc3)[nH]2)cc1
Cc1ccc(C(=O)NC(C)C)cc1-c1ccc(C(=O)NCC2CC2)cc1
NS(=O)(=O)c1ccc(-c2cc3ccncc3cc2OCc2ccccc2)cc1
CC(C)COC(=O)c1ccc2[nH]c(O)c(C=Nc3ccc(S(N)(=O)=O)cc3)c2c1
CC(C)=Cc1cccc2[nH]c(O)c(N=Nc3ccc(S(N)(=O)=O)cc3)c12
O=C1NC(=O)C(c2ccccc2Cl)=C1Nc1cccc(O)c1
CCn1c(-c2nonc2N)nc2c(N3CCCC3)nccc21
COc1cc2ncn(-c3cc(OCCc4ccccc4)c(C(N)=O)s3)c2cc1OC
COc1cc2ncnc(Nc3ccc(C)c(O)c3)c2cc1OC
Cc1cc(-c2ccccn2)cc(C)c1C=Cc1cncc(-c2nn[nH]n2)c1
ON=C1CCc2cc(-c3nc(C4CCNCC4)[nH]c3-c3ccncc3)ccc21
O=C1NC(=O)C(c2cccc([N+](=O)[O-])c2)=C1Nc1cc(Cl)c(O)c(Cl)c1
COc1ccc(-c2nn3ncccc3c2-c2ccnc(Nc3ccc(Cl)c(C(F)(F)F)c3)n2)cc1
CN(C)c1cc2c(Nc3ccc4c(cnn4Cc4ccccc4)c3)ncnc2cn1
Nc1ncc(-c2cccc(S(N)(=O)=O)c2)c2scc(-c3ccc(F)c(Cl)c3)c12
O=C(Nc1n[nH]c2nc(-c3ccco3)ccc12)C1CC1
Cc1nn(C)c2cc(N(C)c3ccnc(Nc4cccc(S(N)(=O)=O)c4)n3)ccc12
NC(=O)c1ccc(-c2nc(-c3ccc4c(c3)OCO4)c(-c3ccccn3)[nH]2)cc1
COc1cc(C)c(NC(=O)CN(C)C)cc1Nc1nc(Nc2cccc(F)c2C(N)=O)c2cc[nH]c2n1
CCn1c(-c2nonc2N)nc2cncc(C(=O)NCCNC)c21
Nc1nonc1-c1nc2cnccc2n1C1CC1
Cc1nc(-c2ccccc2)n2nc(NCCCN3CCOCC3)ncc12
NC(=O)c1sc(-n2cnc3cc(C(F)(F)F)ccc32)cc1OCc1ccccc1Br
COc1ccc(COc2ccc(Cc3cnc(N)nc3N)cc2OC)cc1
CC1=C(C(=O)Nc2ccc3[nH]ncc3c2)C(c2ccc(F)cc2)NC(=O)N1 (stereo not given)
FC(F)(F)c1ccc(-c2nn3ncccc3c2-c2ccnc(Nc3ccc4c(c3)OCCO4)n2)cc1
COc1cc(Nc2ncc3c(C)nc(-c4cccc(C(F)(F)F)c4)n3n2)cc(OC)c1OC
NS(=O)(=O)c1ccc(-c2ccc3c(NC(=O)C4CC4)n[nH]c3c2)cc1
Fc1cccc(COc2ccc(Nc3ncnc4sc(-c5cccs5)cc34)cc2Cl)c1
CN1CCC(n2cnc(-c3ccc(F)cc3)c2-c2ccnc(N)n2)CC1
CCS(=O)(=O)c1ccc(OC)c(Nc2nccc(N(C)c3ccc4c(C)[nH]nc4c3)n2)c1
Nc1nccc(-c2c(-c3ccc(F)cc3)nn3cc(C(F)(F)F)ccc23)n1
COc1cc2ncnc(Nc3ccc4c(cnn4Cc4ccccc4)c3)c2cc1OC
COc1cc(N2CCN(C(C)C)CC2)ccc1Nc1nc(Nc2cccc3ncccc23)c2cc[nH]c2n1
CCn1c(-c2nonc2N)nc2cnc(Oc3cccc(NC(=O)c4ccc(OCCN5CCOCC5)cc4)c3)cc21

Potency, active:
CNC(=O)c1cncc(C=Cc2c(Cl)cccc2Cl)c1 16.3 µM
O=C1Nc2ccccc2C1=C1CCc2cc(O)ccc21 5.17 µM
COC(=O)Nc1nc2ccc(Oc3ccc(NC(=O)Nc4ccccc4)cc3)cc2[nH]1 14.6 µM
COc1cccc(-c2c[nH]c3c(NN=Cc4ccncc4)ncnc23)c1 5.8 µM
O=C(Nc1n[nH]c2cc(-c3ccccc3)ccc12)C1CC1 18.3 µM

— PubChem BioAssay AID652016 (National Center for Advancing Translational Sciences (NCATS), 2013)
